Many of the other results were omitted from the sample, so hits are more common in it than they were.
Pf Dd2 inh: inhibitors of Plasmodium falciparum Dd2 growth; P. falciparum Dd2 growth, SYBR Green, 72 h; Potency, µM (doses to about 28.9 µM), for inactives: top-dose activity, negative = inhibition, most hits filed as inhibitors; actives 4.3% (n = 120,000); active = well fitted inhibition curve with a large enough effect;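 note: plate controls were DMSO vehicle for no effect and reference drug for full effect; nearly all actives have a fitted effect of over 65% in size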
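Infected erythrocytes (Dd2, 0.3% parasitemia, 2.5% hematocrit final) are added to compound in RPMI-1640/Albumax II medium, grown 72 h at 37C in low oxygen, then lysed with saponin/Triton-X containing SYBR Green and read by fluorescence.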
Active calls of the source: *; [ ] = another dose, or the depositor's remark. Potency is the fitted concentration of half-maximal effect.

Screening Cc1ccc(Nc2nc3ccc(C(=O)c4ccccc4)cc3n3c(C)nnc23)c(C)c1 returned Pf Dd2 inh inactive.
For C#CCOc1ccc(-c2nnc(Nc3cccc(C)c3)c3ccccc23)cc1 the results were Pf Dd2 inh -3.6%.
Screening O=C(O)CCCC(=O)N1C[C@@H](C(=O)O)[C@H](c2ccc3c(c2)OCO3)C1 returned Pf Dd2 inh -8.2%.
Cc1ccccc1C(=O)N1CCCC(Nc2ccc(F)cc2)C1 (stereo not given) was read as Pf Dd2 inh -19.0%.
CC(C)c1ccc(CN(Cc2ccco2)c2cnc(S(C)(=O)=O)nc2C(=O)Nc2ccc(F)cc2)cc1 was read as Pf Dd2 inh 11.2µM*.
COCCCNC(=O)c1cc(C)nc2onc(C3CCCNC3)c12 (stereo not given) was read as Pf Dd2 inh 12.1%.
Screening CC1=C[C@@H](CO)[C@H](C(C)C)C[C@H]1Cc1nnc(Cc2c[nH]c3ccccc23)o1 returned Pf Dd2 inh inactive.
`CS(=O)(=O)c1ccc(-c2ccc(CN3CCOCC3)cn2)cc1` gave Pf Dd2 inh 11.4%.
CCc1nc2c(c(-c3ccc(Cl)cc3)n1)CCN(Cc1cc(C)on1)CC2 was read as Pf Dd2 inh inactive.
`Cc1ccc(-c2nn3c(=O)cc(CN4CCN(C(=O)COc5ccc(C)c(C)c5)CC4)nc3s2)cc1` gave Pf Dd2 inh -5.7%.
`CN1[C@@H](CCC(=O)N2CCOCC2)CNC(=O)[C@@H]2[C@H]1CCN2Cc1nc2ccccc2n1C` gave Pf Dd2 inh -14.7%.
For CN1[C@@H](CCC(=O)N2CCN(c3ccccc3)CC2)CNC(=O)[C@@H]2[C@H]1CCN2Cc1cccc(Cl)c1 the results were Pf Dd2 inh inactive.
For O=C(N[C@@H]1CCOC[C@H]1Oc1ccccn1)c1ccc(N2CCCC2=O)cc1 the results were Pf Dd2 inh -5.7%.
For Cn1cccc1CN1CCCN(S(=O)(=O)c2ccccc2)CCC(=O)NCC1 the results were Pf Dd2 inh -28.5%.
`CC(CNC(=O)C1CCC(=O)N(C2CC2)C1)(c1ccccc1)c1ccccc1` (stereo not given) gave Pf Dd2 inh 1.1%.
CS(=O)(=O)N1C[C@H]2CCN(C(=O)c3ncccc3F)C[C@H]21 was read as Pf Dd2 inh 11.2%.
COCCNC(=O)c1coc(COc2ccc3c(c2)C(c2cccc(F)c2)N(C(=O)C(C)C)CC3)n1 (stereo not given) was read as Pf Dd2 inh -10.2%.
COc1ccc(C(=O)N[C@@H]2CCC[C@@H]2C(=O)NCCCN2CCCc3ccccc32)cc1 was read as Pf Dd2 inh 11.2µM*.
`CCN(CC)CCCNC(=O)c1ccc2c(c1)N(Cc1c(F)cccc1Cl)C(=O)c1ccccc1S2` gave Pf Dd2 inh 0.447µM*.
Screening COC(=O)c1scc(-c2ccc(C)cc2)c1S(=O)(=O)N1CCN(c2ccc(C)cc2C)CC1 returned Pf Dd2 inh -7.7%.
For COc1nccc(N2CCC(CC(=O)NCCCN3CCC(C)CC3)CC2)n1 the results were Pf Dd2 inh -8.5%.
For O=[S+]1([O-])NC2(CCN(CC3CCOCC3)CC2)COc2ccccc21 the results were Pf Dd2 inh -1.0%.
O=C(CSc1nncn2c1cc1occc12)Nc1ccc(F)c(Cl)c1 was read as Pf Dd2 inh -29.7%.
`Cc1cccc(C(=O)N2CCCC(c3nc(C(C)C)no3)CCNC(=O)CC2)c1` (stereo not given) gave Pf Dd2 inh -10.1%.
For Cc1nc(C)c(C(=O)NCC(=O)N2CCCCCNC(=O)CC2c2ccccc2)s1 (stereo not given) the results were Pf Dd2 inh -12.0%.
Screening CCOc1ccccc1CN1CCC2(CCN(C(=O)c3ccc(C)cc3)CC2)Oc2ccccc21 returned Pf Dd2 inh -2.9%.
`CC(C)Oc1ccc2ccccc2c1CN1C[C@H](O)C[C@H]1C(=O)O` gave Pf Dd2 inh -1.5%.
`O=C(COc1ccccc1)NCC(=O)N1CCCCCCNC(=O)CC1c1ccccc1` (stereo not given) gave Pf Dd2 inh -1.9%.
Screening Cc1ccc(N2C(=O)[C@@H]3C[C@@H](NC(=O)c4cccn4C)CCN3C2=O)cc1 returned Pf Dd2 inh inactive.
`Cc1cccc(N2CCN(C(=O)C3CCCN(S(=O)(=O)c4ccc5c(c4)oc(=O)n5C)C3)CC2)c1C` (stereo not given) gave Pf Dd2 inh 11.2µM*.
Screening COc1cc(F)ccc1-c1nc(-c2c(C)noc2C)cc2c1cc(C)n2C returned Pf Dd2 inh -2.0%[44.1 µM].
Screening CC(C)(C)c1ccc(-c2nc(SCCCOc3ccccc3)n3[nH]c(=O)cc3n2)cc1 returned Pf Dd2 inh 10µM*.
Cc1ccc(-c2nccn3cc(C(=O)N4CCN(c5ncccn5)CC4)nc23)cc1 was read as Pf Dd2 inh inactive.
`C[S+](=O)([O-])N1CC2(CCN(C3COC3)CC2)Cc2ccccc21` gave Pf Dd2 inh 9.9%.
`CCOC(=O)c1c(S(=O)(=O)N2CCCC(C(=O)N3CCN(c4cccc(C)c4C)CC3)C2)c(C)n(C)c1C` (stereo not given) gave Pf Dd2 inh 1.12µM*.
For CC(C)(C)OC(=O)N1CCC(c2c(C(=O)N3CCCCC3)cnn2-c2cccc(F)c2)CC1 the results were Pf Dd2 inh -5.2%.
For O=C(Nc1ccc(F)c(F)c1)c1cc(S(=O)(=O)NC2CCCC2)ccc1F the results were Pf Dd2 inh 21.7%.
O=C(COc1ccccc1)N[C@H]1CO[C@H]2[C@@H]1OC[C@H]2OC(=O)Nc1ccccc1 was read as Pf Dd2 inh inactive.
`COc1ccc(Nc2nc3ccc(Cl)cc3nc2-n2nc(C)cc2C)cc1` gave Pf Dd2 inh 44.5%.
`O=C1CO[C@H]2CN(Cc3ccncc3)C[C@H]2N1Cc1ccc(F)cc1` gave Pf Dd2 inh -5.2%[44.1 µM].
`O=C1[C@H]2CN(Cc3ccc(F)c(Cl)c3)C[C@H]2C(=O)N1Cc1ccc2c(c1)OCO2` gave Pf Dd2 inh inactive.
Cc1ccc(C(=O)/C=C/c2cn(CC(O)CN3CCc4ccccc43)c3ccccc23)cc1 (stereo not given) was read as Pf Dd2 inh 5.62µM*.
`CC(C)=CCn1c(-c2ccccc2Cl)cn2cc(C(=O)NCCCO)nc2c1=O` gave Pf Dd2 inh 7.94µM*.
`CCOC(=O)C1(Cc2ccccc2)CCCN(S(=O)(=O)c2ccc(OC)c(OC)c2)C1` (stereo not given) gave Pf Dd2 inh inactive.
For CN1CCC2(C1)CN(Cc1ccccc1)c1ccc(C(=O)NCCOc3ccccc3)cc12 (stereo not given) the results were Pf Dd2 inh -0.9%.
COc1ccc(C(=O)c2cn(Cc3cccc(C)c3)c3cc4c(cc3c2=O)OCCO4)cc1OC was read as Pf Dd2 inh 7.94µM*.
For CCc1nc2c(c(-c3ccc(Cl)cc3)n1)CCN(Cc1ccc(F)cc1)CC2 the results were Pf Dd2 inh -9.9%.
Screening Cc1c(F)cccc1NC(=O)C1CCN(C(=O)c2ncn3c2COC(c2ccc(F)cc2)C3)CC1 (stereo not given) returned Pf Dd2 inh inactive.
Screening CNC(=O)[C@@H]1CN(C(=O)CCc2nc3ccccc3s2)C[C@H]1c1nc(C)no1 returned Pf Dd2 inh 8.4%.
CCC(CC)NC(=O)C1CCN(c2cnn(CCOC)c(=O)c2)C1 (stereo not given) was read as Pf Dd2 inh -0.4%.
O=C1CC(c2ccccc2)N(C(=O)CNC(=O)c2n[nH]c3ccccc23)CCCCCCN1 (stereo not given) was read as Pf Dd2 inh 10µM*.

Screening data deposited in PubChem by National Center for Advancing Translational Sciences (NCATS).
